This is an account of results in publication PMC7862700, “An all-to-all approach to the identification of sequence-specific readers for epigenetic DNA modifications on cytosine”.

Holding throughout (assay): DAPPL (digital affinity profiling via proximity ligation, sequencing); 10 mM Tris-HCl pH 7.5, 50 mM NaCl, 1 mM DTT, 4% glycerol, room temperature, 30 min; GST-TFs on glutathione beads, 16-mer random dsDNA library, 0.1% formaldehyde crosslink after washing; high values mean tight binding
Assay [1] deals with T1, FLI1 (Homo sapiens, UniProt Q01543 1-452).
T1 sequence: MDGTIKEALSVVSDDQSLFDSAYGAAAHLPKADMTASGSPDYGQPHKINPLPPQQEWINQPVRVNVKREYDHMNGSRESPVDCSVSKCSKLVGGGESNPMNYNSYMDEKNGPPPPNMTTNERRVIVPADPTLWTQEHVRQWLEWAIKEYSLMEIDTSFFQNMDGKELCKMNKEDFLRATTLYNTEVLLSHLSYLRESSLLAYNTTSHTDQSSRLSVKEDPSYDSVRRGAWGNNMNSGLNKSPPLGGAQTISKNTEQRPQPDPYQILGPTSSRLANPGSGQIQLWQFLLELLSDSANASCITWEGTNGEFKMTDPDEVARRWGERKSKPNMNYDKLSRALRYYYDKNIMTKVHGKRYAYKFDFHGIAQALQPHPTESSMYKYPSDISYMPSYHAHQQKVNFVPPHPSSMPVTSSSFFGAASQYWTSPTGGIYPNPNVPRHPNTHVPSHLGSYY
To be noted: protein: recombinant; tags: N-terminal GST; dsDNA, one strand shown. The method in brief: (§1)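 Human transcription factors were made in yeast as GST fusions, captured on glutathione beads and barcoded with DNA. With a tag-only sample included, the pool was incubated with 200 nmole of a random double-stranded 16-mer DNA library in Tris/NaCl/DTT/glycerol buffer at room temperature for 30 min, then crosslinked with 0.1% formaldehyde after washing, ligated by proximity, amplified and sequenced. For binding signal, each hexamer's read frequency for a factor is divided by its frequency for the tag-only sample.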

The target in assay [2] is T2, ELK1 (Homo sapiens, UniProt P19419 1-428).
T2 sequence: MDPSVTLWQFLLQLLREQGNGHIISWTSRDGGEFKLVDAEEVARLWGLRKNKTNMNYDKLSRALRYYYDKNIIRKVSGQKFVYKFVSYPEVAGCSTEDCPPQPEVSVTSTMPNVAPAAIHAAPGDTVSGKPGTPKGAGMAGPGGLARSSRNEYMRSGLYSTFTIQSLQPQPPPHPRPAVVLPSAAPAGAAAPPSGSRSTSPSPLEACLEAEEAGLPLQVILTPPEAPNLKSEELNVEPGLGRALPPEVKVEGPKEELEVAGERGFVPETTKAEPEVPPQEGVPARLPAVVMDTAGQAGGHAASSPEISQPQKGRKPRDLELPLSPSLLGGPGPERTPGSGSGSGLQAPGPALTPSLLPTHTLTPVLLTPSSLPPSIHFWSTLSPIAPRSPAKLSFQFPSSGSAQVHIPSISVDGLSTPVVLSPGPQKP
To be noted: protein: recombinant; tags: N-terminal GST; dsDNA, one strand shown. The method in brief: as §1

The target of assay [3] is T3, GABPA (Homo sapiens, UniProt Q06546 1-454).
T3 sequence: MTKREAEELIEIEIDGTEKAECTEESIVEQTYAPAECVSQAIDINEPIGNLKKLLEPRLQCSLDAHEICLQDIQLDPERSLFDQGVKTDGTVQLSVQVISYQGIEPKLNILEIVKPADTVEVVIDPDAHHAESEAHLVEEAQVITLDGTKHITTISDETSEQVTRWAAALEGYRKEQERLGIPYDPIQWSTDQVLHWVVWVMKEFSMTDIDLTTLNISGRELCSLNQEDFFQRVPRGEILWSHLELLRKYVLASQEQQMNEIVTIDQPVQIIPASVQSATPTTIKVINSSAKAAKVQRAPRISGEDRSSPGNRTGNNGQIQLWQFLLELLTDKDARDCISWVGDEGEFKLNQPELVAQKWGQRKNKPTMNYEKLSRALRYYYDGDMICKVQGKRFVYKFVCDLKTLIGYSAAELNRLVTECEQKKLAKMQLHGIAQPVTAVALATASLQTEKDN
To be noted: protein: recombinant; tags: N-terminal GST; dsDNA, one strand shown. The method in brief: as §1

Assay [4] deals with T4, ERG (Homo sapiens, UniProt P11308 1-479).
T4 sequence: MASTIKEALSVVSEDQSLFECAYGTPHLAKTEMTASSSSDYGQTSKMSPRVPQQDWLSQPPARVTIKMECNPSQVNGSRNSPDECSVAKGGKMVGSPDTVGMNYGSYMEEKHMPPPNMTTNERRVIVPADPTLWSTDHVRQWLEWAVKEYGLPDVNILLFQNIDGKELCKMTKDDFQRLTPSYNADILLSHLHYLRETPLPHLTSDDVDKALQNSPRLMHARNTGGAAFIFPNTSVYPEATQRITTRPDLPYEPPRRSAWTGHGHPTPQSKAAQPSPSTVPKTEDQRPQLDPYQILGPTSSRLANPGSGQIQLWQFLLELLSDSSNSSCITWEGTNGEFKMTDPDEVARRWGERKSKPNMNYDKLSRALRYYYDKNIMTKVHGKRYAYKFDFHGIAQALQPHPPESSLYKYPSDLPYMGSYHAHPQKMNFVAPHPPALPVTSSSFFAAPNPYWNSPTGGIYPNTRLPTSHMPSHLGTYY
To be noted: protein: recombinant; tags: N-terminal GST; dsDNA, one strand shown. Put shortly: as §1

For assay [5], the target named is ELF1 (Homo sapiens, UniProt P32519 1-619). Particulars: protein: recombinant; tags: N-terminal GST; dsDNA, one strand shown. Put shortly:
as §1

In assay [6] the target is T5, EHF (Homo sapiens, UniProt Q9NZC4 1-300).
T5 sequence: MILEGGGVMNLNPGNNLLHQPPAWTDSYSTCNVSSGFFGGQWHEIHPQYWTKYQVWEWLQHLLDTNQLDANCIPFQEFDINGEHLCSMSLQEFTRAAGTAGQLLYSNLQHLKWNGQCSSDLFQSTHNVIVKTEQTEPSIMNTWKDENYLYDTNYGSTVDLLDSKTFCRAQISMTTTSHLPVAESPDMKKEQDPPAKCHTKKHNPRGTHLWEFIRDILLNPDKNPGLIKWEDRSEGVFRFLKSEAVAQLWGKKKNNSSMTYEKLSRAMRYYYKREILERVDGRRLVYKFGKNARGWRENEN
To be noted: protein: recombinant; tags: N-terminal GST; dsDNA, one strand shown. Put shortly:
as §1

For assay [7], the target named is SPI1 (Homo sapiens, UniProt P17947 1-270). Particulars: protein: recombinant; tags: N-terminal GST; dsDNA, one strand shown. The method in brief:
as §1

Assay [8] addresses SPIB (Homo sapiens, UniProt Q01892 1-262). To be noted: protein: recombinant; tags: N-terminal GST; dsDNA, one strand shown. Put shortly:
as §1

The target in assay [9] is T6, ELK3 (Homo sapiens, UniProt P41970 1-407).
T6 sequence: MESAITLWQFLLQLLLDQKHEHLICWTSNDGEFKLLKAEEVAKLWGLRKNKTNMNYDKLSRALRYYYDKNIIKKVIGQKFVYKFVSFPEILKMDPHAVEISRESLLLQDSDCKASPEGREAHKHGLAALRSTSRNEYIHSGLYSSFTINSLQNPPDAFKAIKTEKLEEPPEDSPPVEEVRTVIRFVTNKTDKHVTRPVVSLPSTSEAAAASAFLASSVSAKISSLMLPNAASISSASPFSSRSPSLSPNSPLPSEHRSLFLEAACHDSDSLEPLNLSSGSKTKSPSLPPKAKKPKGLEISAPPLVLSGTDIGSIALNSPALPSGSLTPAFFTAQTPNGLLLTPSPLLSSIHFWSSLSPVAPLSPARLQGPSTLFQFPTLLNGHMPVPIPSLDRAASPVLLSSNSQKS
Particulars: protein: recombinant; tags: N-terminal GST; dsDNA, one strand shown. Put shortly: as §1

The target in assay [10] is T7, FEV (Homo sapiens, UniProt Q99581 1-238).
T7 sequence: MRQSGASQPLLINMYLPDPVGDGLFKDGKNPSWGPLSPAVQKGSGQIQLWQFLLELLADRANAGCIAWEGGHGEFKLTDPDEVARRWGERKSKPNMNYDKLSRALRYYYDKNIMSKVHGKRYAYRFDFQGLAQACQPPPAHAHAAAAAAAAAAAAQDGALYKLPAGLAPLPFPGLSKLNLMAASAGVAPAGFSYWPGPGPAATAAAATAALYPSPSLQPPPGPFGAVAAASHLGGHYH
Particulars: protein: recombinant; tags: N-terminal GST; dsDNA, one strand shown. Put shortly:
as §1

Assay [11] has as its target ETV5 (Homo sapiens, UniProt P41161 1-510). Particulars: protein: recombinant; tags: N-terminal GST; dsDNA, one strand shown. Put shortly:
as §1

For assay [12], the target named is HSF1 (Homo sapiens, UniProt Q00613 1-529). To be noted: protein: recombinant; tags: N-terminal GST; chain copies: 3; dsDNA, one strand shown. The method in brief: as §1
Assay [13] deals with T8, SPIC (Homo sapiens, UniProt Q8N5J4 1-248).
T8 sequence: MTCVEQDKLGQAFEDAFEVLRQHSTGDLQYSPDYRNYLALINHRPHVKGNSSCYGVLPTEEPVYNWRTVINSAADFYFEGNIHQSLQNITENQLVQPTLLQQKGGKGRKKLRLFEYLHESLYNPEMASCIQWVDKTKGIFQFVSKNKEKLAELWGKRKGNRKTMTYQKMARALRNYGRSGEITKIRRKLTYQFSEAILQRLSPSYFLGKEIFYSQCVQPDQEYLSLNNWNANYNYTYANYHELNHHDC
Particulars: protein: recombinant; tags: N-terminal GST; dsDNA, one strand shown. The method in brief: as §1

The target in assay [14] is ELF4 (Homo sapiens, UniProt Q99607 1-663). To be noted: protein: recombinant; tags: N-terminal GST; dsDNA, one strand shown. The method in brief:
as §1

Assay [15] has as its target T9, ELK4 (Homo sapiens, UniProt P28324-2 1-405).
T9 sequence: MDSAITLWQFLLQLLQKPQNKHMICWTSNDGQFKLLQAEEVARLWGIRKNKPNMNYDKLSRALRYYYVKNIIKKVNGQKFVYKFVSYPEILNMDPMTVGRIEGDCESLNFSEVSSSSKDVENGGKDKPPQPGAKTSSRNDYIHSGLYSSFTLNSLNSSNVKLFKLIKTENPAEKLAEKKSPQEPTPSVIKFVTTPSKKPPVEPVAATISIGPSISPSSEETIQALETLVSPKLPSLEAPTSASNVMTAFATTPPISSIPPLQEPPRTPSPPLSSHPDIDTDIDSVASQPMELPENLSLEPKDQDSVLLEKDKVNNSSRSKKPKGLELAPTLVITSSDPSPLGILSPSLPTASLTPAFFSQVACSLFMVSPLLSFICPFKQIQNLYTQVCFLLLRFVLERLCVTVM
Particulars: protein: recombinant; tags: N-terminal GST; dsDNA, one strand shown. Put shortly:
as §1

Assay [16] addresses T10, ETV2 (Homo sapiens, UniProt O00321 1-342).
T10 sequence: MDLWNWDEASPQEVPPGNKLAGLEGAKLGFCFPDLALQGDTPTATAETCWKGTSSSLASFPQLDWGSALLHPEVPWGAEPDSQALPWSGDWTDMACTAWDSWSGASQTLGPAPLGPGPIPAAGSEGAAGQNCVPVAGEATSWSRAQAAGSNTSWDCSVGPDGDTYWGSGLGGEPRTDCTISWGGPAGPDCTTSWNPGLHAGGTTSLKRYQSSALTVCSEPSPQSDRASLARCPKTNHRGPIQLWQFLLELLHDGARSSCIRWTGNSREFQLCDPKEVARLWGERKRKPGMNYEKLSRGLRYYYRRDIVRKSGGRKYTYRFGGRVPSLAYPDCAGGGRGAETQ
To be noted: protein: recombinant; tags: N-terminal GST; dsDNA, one strand shown. Put shortly:
as §1

The target in assay [17] is T11, ELF3 (Homo sapiens, UniProt P78545 1-371).
T11 sequence: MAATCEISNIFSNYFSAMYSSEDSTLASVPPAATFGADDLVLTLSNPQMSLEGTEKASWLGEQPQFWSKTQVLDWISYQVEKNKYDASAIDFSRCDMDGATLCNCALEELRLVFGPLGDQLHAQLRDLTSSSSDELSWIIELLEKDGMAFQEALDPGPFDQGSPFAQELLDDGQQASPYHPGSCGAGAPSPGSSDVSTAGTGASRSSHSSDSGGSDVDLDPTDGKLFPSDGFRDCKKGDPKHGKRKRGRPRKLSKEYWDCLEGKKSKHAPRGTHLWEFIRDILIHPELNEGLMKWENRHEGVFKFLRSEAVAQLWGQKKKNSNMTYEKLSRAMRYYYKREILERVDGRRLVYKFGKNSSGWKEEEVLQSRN
To be noted: protein: recombinant; tags: N-terminal GST; dsDNA, one strand shown. The method in brief:
as §1

The target of assay [18] is ETV1 (Homo sapiens, UniProt P50549 1-477). To be noted: protein: recombinant; tags: N-terminal GST; dsDNA, one strand shown. Put shortly: as §1
Sequence of ETV1 (P50549 whole entry): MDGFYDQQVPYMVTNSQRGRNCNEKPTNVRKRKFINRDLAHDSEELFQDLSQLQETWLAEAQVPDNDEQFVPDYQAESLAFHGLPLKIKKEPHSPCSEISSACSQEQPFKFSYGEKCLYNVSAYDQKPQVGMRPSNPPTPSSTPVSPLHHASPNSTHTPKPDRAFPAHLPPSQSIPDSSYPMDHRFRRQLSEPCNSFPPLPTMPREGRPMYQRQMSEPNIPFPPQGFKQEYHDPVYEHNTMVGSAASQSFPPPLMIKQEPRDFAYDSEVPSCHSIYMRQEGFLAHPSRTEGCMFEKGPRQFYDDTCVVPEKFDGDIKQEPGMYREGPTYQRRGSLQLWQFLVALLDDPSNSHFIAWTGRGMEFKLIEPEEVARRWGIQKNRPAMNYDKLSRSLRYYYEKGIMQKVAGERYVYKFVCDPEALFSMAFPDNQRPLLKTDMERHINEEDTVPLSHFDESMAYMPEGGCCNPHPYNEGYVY

Sequence of HSF1 (Q00613 whole entry): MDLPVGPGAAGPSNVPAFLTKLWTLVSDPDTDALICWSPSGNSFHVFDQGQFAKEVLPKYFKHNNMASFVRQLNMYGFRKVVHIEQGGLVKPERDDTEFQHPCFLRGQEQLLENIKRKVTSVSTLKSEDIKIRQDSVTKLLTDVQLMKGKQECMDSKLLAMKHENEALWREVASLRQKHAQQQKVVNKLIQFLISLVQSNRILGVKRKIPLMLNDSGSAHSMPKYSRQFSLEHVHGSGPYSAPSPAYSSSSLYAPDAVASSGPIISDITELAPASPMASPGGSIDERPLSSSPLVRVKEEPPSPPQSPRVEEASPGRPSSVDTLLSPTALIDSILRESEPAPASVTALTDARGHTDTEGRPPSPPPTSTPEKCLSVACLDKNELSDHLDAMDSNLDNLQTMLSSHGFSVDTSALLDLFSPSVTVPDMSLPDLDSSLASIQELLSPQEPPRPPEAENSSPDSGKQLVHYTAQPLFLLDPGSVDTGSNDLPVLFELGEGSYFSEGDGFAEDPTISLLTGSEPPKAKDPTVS
Sequence of ETV5 (P41161 whole entry): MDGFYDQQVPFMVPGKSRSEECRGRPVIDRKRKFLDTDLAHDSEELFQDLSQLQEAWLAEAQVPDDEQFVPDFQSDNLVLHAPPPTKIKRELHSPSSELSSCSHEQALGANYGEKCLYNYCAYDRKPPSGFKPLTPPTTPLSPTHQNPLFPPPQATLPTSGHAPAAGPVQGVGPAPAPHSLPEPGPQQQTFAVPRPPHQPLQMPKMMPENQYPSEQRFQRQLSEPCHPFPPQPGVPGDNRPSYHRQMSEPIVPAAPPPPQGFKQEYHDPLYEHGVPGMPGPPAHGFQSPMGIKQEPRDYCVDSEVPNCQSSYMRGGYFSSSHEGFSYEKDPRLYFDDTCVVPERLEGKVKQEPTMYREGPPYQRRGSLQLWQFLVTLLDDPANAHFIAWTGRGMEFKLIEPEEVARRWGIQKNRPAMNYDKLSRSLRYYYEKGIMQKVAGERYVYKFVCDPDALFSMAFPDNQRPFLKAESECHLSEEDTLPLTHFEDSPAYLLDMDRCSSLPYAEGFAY
Sequence of ELF4 (Q99607 whole entry): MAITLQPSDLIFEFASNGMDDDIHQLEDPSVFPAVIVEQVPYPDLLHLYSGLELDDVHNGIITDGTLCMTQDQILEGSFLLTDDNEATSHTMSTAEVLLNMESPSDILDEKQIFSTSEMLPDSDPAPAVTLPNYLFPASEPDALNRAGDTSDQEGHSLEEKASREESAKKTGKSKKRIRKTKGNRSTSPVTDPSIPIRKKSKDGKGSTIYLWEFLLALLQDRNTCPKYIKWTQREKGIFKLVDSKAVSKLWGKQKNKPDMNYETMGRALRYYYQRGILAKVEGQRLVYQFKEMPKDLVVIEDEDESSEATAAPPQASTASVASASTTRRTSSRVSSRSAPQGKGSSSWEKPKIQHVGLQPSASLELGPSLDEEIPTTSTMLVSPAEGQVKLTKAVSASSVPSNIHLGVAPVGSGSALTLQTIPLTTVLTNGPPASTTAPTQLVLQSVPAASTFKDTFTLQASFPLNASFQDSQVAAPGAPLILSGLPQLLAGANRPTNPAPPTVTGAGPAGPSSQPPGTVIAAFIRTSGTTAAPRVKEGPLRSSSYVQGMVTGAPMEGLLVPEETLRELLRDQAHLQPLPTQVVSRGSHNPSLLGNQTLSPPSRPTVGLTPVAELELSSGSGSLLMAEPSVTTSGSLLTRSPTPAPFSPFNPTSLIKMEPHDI
Sequence of SPIB (Q01892 whole entry): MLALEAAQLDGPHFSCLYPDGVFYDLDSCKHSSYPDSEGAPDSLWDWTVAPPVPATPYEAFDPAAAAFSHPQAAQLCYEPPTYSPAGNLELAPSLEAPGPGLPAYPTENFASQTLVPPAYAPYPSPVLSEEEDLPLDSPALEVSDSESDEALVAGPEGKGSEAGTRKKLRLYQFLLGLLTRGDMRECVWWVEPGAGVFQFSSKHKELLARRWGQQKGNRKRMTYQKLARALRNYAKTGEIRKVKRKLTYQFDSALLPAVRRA
Sequence of ELF1 (P32519 whole entry): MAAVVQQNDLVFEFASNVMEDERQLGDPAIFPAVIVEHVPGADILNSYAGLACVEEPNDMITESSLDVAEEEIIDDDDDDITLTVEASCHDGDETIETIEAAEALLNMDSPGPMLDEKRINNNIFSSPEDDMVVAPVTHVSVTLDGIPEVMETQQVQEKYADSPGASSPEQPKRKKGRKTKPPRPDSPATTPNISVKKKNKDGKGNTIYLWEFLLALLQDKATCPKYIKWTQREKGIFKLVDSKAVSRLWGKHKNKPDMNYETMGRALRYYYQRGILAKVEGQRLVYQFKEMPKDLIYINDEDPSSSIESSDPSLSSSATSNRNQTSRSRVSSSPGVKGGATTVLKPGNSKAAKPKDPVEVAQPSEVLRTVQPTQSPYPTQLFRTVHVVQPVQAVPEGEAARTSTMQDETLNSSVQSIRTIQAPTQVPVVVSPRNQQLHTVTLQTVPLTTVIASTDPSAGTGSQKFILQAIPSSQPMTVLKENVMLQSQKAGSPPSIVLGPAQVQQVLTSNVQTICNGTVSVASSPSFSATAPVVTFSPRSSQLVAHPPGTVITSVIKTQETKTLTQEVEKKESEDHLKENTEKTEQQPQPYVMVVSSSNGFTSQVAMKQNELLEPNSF

Take GATGCC: the binding signal in [1] was 1.45 fold enrichment (6-mer frequency, TF over GST control); in assay [2] it was 1.36 fold enrichment (6-mer frequency, TF over GST control); in assay [3], 1.38 fold enrichment (6-mer frequency, TF over GST control); in assay [4] it was 1.41 fold enrichment (6-mer frequency, TF over GST control); in [5], 1.32 fold enrichment (6-mer frequency, TF over GST control); in [6], 1.41 fold enrichment (6-mer frequency, TF over GST control). The binding signal in assay [7] is 1.35 fold enrichment (6-mer frequency, TF over GST control); in [8], 1.26 fold enrichment (6-mer frequency, TF over GST control); in assay [9], 1.38 fold enrichment (6-mer frequency, TF over GST control); in [10], 1.41 fold enrichment (6-mer frequency, TF over GST control); in assay [11], 1.46 fold enrichment (6-mer frequency, TF over GST control); in assay [12], 1.08 fold enrichment (6-mer frequency, TF over GST control). The binding signal in [13] was 1.22 fold enrichment (6-mer frequency, TF over GST control); in assay [14] it was 1.31 fold enrichment (6-mer frequency, TF over GST control); in assay [15], 1.42 fold enrichment (6-mer frequency, TF over GST control); in assay [16], 1.28 fold enrichment (6-mer frequency, TF over GST control); in assay [17] it was 1.4 fold enrichment (6-mer frequency, TF over GST control); in assay [18], 1.36 fold enrichment (6-mer frequency, TF over GST control).
